Consider 99 compounds from PubChem BioAssay AID504339 (National Center for Advancing Translational Sciences (NCATS), 2011).

Screen size: about 390,000 compounds; about 17,000 (4.4%) were called active. Where a call stands in place of a potency, no number is given. Not shown: some 8% with an inconclusive outcome. The call rests on the fitted dose curve; in most records, active means well fitted inhibition curve with a large enough effect; inconclusive means small, poorly fitted or top-dose-only effect; inactive means no such curve, though single readings can be large or run the other way. This excerpt belongs to a sample that is enriched for actives.
Potency means the concentration at half of the fitted maximal effect.

In this assay the target is Lysine-specific demethylase 4A (Homo sapiens) (UniProt O75164). The experiment in a line: qHTS Assay for Inhibitors of JMJD2A-Tudor Domain. Further: nearly all actives have a fitted effect of over 50% in size. The conditions noted are these: AlphaScreen JMJD2A-Tudor / H3K4me3 peptide binding; series mostly up to 114 µM. (Quantitative high-throughput screening tests each substance at several concentrations.)
Lysine-specific demethylase 4A (Homo sapiens), sequence (O75164 whole entry, looked up, the tested form may be a part): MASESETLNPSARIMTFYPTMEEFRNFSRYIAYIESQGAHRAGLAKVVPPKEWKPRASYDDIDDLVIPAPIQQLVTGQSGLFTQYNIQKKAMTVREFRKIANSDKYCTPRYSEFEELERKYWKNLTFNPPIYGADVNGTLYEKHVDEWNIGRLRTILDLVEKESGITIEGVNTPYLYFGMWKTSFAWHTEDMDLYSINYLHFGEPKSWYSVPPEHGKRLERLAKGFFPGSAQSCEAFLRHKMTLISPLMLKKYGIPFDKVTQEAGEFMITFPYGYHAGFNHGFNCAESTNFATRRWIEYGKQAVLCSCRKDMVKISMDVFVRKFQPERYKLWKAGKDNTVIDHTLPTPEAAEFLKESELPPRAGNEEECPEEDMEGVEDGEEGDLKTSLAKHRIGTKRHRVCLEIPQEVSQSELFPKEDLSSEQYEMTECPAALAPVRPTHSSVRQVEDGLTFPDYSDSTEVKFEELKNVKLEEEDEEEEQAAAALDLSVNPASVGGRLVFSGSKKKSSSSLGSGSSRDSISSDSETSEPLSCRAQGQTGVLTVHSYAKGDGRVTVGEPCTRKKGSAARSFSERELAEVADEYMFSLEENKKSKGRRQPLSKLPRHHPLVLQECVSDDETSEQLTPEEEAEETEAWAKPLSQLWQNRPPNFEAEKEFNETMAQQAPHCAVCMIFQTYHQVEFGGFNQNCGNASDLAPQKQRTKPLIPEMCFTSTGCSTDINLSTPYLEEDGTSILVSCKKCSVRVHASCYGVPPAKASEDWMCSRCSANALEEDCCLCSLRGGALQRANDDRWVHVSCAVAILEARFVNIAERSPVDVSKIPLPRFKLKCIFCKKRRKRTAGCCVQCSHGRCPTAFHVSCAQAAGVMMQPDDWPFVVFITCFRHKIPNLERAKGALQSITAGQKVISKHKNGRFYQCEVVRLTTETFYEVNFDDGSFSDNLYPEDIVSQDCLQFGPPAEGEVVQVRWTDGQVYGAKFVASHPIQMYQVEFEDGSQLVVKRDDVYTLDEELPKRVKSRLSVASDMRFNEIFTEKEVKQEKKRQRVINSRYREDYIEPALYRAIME
`CCn1c(C(=O)Nc2cc(Cl)ccc2C)cc2sc(Cl)cc21`: the Potency result is “inactive”.

`CC1(C)CCc2cc(S(=O)(=O)N3CCN(c4nc(-c5cccs5)nc5ccccc45)CC3)ccc2O1`: the Potency result is “inactive”.

Regarding `C#CCOCCOCCOCCNc1nc(N2CCOCC2)nc(N2CCN(C(=O)[C@H](Cc3ccc(O)cc3)n3cc(CCO)nn3)CC2)n1`, the Potency entry was “inactive”. Regarding `Cc1cc(NC(=O)c2ccc(-c3ccc(Cl)cc3)o2)cc(-c2nc3ncccc3o2)c1O`, the Potency result was “inactive”.

Take `CN(c1ccccc1)S(=O)(=O)c1ccc2[nH]c(=O)[nH]c2c1`: the Potency entry is “inactive”. For `COC(=O)c1ccccc1NC(=O)c1cc(-c2ccccc2O)no1` the value was “inactive”; for `Cc1cc2c(s1)c1cnn(Cc3c(F)cccc3Cl)c(=O)c1n2C`, “inactive”; for `CCOC(=O)C1CCCN(CC(=O)Nc2cc(C)c3c(=O)oc4ccccc4c3n2)C1` (centres undefined), “inactive”. For the compound `C=CCn1c(SCc2cccc(F)c2)nc2cc(C(=O)N3CCC(C(N)=O)CC3)ccc2c1=O`, the Potency result is “inactive”. Regarding `CN(C)C(=O)CSc1n[nH]c(-c2ccco2)n1`, the Potency result was “inactive”. On to `COc1ccc(NC(=O)N2CCCn3nc(C)cc32)cc1OC`, for which the Potency entry is “inactive”. Turning to `Cc1cc2n(n1)C(c1cc(C(C)(C)C)c(O)cc1O)Nc1ccccc1-2` (centres undefined), the Potency result is “inactive”.

Take `COc1ccc(CNC(=O)CN(Cc2ccc(Cl)cc2)S(C)(=O)=O)cc1`: the Potency entry is “inactive”.

In the case of `CCOc1cccc(/C=N/N2C(=O)CSC2=S)c1O`, the Potency was 20 µM (active). Consider `CCCC(=O)N1CCN(c2nc3c(OC)ccc(C)c3s2)CC1`, for which the Potency result was “inactive”. On to `O=C(Nc1nc2ccc(F)cc2s1)c1nc(SCc2ccccc2F)ncc1Cl`, for which the Potency result is “inactive”. Regarding `C=CCc1cc(C)ccc1OCCCn1ccnc1`, the Potency was 20 µM (active). For `COc1ccc(NC(=O)CSc2nncc(=O)n2N)cc1OC` the value was “inactive”. Take `O/N=C1\CC2(Cc3nonc31)OCCO2`: the Potency entry was “inactive”.

Take `Cn1nnnc1SCCCNCc1cccc(OCc2ccc(Cl)cc2)c1`: the Potency entry is “inactive”.

Consider `COc1ccc(OC)c(-c2csc(-c3c(N)c(C(=O)c4ccccc4)n4ccccc34)n2)c1`, for which the Potency entry is “inactive”. For `COc1ccccc1-n1c(-c2cc(-c3ccco3)[nH]n2)n[nH]c1=S`, the Potency was 15.8 µM (active).

With `COC(=O)c1ccc(NC(=O)CSc2n[nH]c(-c3ccccc3)n2)cc1`, the Potency result is “inactive”. The value for `CCc1nc(NCCO)c(C#N)c2c1CCCC2` was “inactive”; that for `CCOC(=O)C1CCN(c2ccc(C(=O)O)cc2[N+](=O)[O-])CC1` was “inactive”; that for `COc1ccccc1CN1CCN(Cc2cc(OC)c(OC)cc2OC)CC1` was 7.08 µM (active). For `CCOC(=O)c1cccc(NC(=O)c2cc(CN3CCCC3)on2)c1` the value was “inactive”; for `CCc1c(C)sc(NC(=O)C2c3ccccc3Oc3ccccc32)c1C(=O)OC(C)C`, “inactive”. For `COc1cc(/C=C/C(=O)OCC(=O)N2CCOCC2)ccc1OCC#N` the value was 50.1 µM (active); for `CCOc1ccc(NC(=O)c2cc(S(=O)(=O)N3CCCC3)c[nH]2)cc1`, “inactive”; for `O=S(=O)(NCC(c1ccco1)N1CCOCC1)c1cc(F)ccc1F` (centres undefined), “inactive”.

Take `C=CCOc1cccc(CNCc2cccnc2)c1`: the Potency entry is “inactive”. The value for `CCOc1cc(CN2CCN(C(=O)CC(C)C)CC2)ccc1OC` was 3.16 µM (active). For the compound `S=C(c1ccc(-c2ccccc2)o1)N1CCCCC1`, the Potency was 20 µM (active). For `COCCCNC(=O)c1ccc(NC(=O)c2nsc3ccccc23)cc1` the value was “inactive”; for `COc1ccccc1NC(=O)c1ccc2nc(N3C(=O)CCC3=O)sc2c1`, “inactive”; for `COc1ccc(CC(=O)N[C@@H](CCSC)c2nc3ccccc3[nH]2)cc1`, “inactive”.

For the compound `O=C(CSc1nnc(-c2ccccc2F)o1)Nc1cccc(C(F)(F)F)c1`, the Potency result was “inactive”. For `O=C(CCCn1c(=O)c2cccn2c2cccnc21)NCc1ccc(F)cc1` the value was “inactive”; for `COc1ccc(NS(=O)(=O)c2cc3c4c(c2)CC(=O)N4CCC3)cc1Cl`, “inactive”; for `S=C(NCCCc1cnc[nH]1)NCCCN(Cc1ccc(Cl)c(Cl)c1)c1ccc(Br)cn1`, 44.7 µM (active). On to `COc1ccc(-c2csc(-c3c(N)c(C(=O)c4ccc(OC)c(OC)c4)n4ccccc34)n2)cc1`, for which the Potency result was “inactive”. Take `COc1ccc(CNc2nc(NCc3ccc(OC)cc3)c3ncn(C4CCCC4)c3n2)cc1`: the Potency result was “inactive”. For `CN(C)Cc1c(C#N)c2ccccc2n1C` the value was “inactive”; for `CCOc1ccc(-c2nnn(CC(=O)N3CCN(c4ccc(OC)cc4)CC3)n2)cc1OCC`, “inactive”; for `C=CCOc1cccc(CNn2cn[nH]c2=S)c1`, 22.4 µM (active). Regarding `Cc1ccc(-c2cnc(C3CC3)o2)cc1S(=O)(=O)Nc1cccc(C)c1C`, the Potency entry was “inactive”. The value for `CCOCCCNC(=O)c1c(NC(=O)c2nc(SC)ncc2Cl)sc2c1CCCC2` was “inactive”; that for `CC(=O)Oc1ccc(OC(C)=O)c2c1C1C=CC2CC1` was 22.4 µM (active); that for `O=C(Nc1ccccc1)O/N=C1\CCCCC1c1ccc([N+](=O)[O-])cc1[N+](=O)[O-]` (centres undefined) was “inactive”. With `O=C(Cn1c(-c2cccs2)cc2ccccc21)NCCc1ccc(Cl)cc1`, the Potency result is “inactive”. Take `Cc1csc(Nc2ccc(Cl)cc2)[n+]1-c1ccc(Cl)cc1`: the Potency is 14.1 µM (active). On to `CCN(c1ccccc1)S(=O)(=O)c1ccc(NC(=O)C(C)(C)C)cc1`, for which the Potency result was “inactive”. The value for `Nc1scc[n+]1Cc1cccc2cccnc12` was “inactive”. For `Fc1ccc(-c2nc(Nc3cccc(Cl)c3)nc3c2COc2ccccc2-3)cc1`, the Potency entry is “inactive”. The value for `COc1ccc(-n2c(C)cc(C(=O)CSc3nnc(-c4cccs4)o3)c2C)cc1` was 56.2 µM (active); that for `COc1ccc(-c2cc(NCc3ccc(F)cc3)n3cnnc3n2)cc1` was “inactive”. For `CC(=O)Nc1c(C)nn(-c2ccccc2)c1N1CCC(C(=O)Nc2cc(Cl)ccc2C)CC1` the value was “inactive”. For `COc1ccc(N(CC(=O)NCCc2ccc(Cl)cc2)S(=O)(=O)c2c(C)nn(C)c2C)cc1` the value was “inactive”.

In the case of `N#Cc1nc(/C=C/c2ccc(F)cc2)oc1NC1CCCCC1`, the Potency entry was “inactive”. Turning to `CC(/C=N/NC(=O)c1cc(-c2ccc3ccccc3c2)n[nH]1)=C\c1ccco1`, the Potency entry was “inactive”. For `COCCNC(=O)c1ccc2c(c1)N=C(C)c1cc(C)ccc1S2` the value was “inactive”; for `Cc1ccc(Cl)cc1-n1ncc2c(N3CCC(C(N)=O)CC3)ncnc21`, “inactive”; for `S=c1c2[nH]cnc2ncn1CCSc1ncnc2nc[nH]c12`, 12.6 µM (active). Consider `Cc1ccc2sc(N(Cc3cccnc3)C(=O)C3COc4ccccc4O3)nc2c1C` (centres undefined), for which the Potency result was “inactive”. For the compound `CCN(CC)c1nn2c(=O)c(C(=O)NCCc3ccccc3)cnc2s1`, the Potency result is “inactive”. For the compound `COc1ccc(OC)c(NC(=O)Cn2c(=O)n(Cc3ccccc3)c(=O)c3ccccc32)c1`, the Potency result was “inactive”. For `COc1ccc(C2Nc3ccccc3C(=O)N2c2ccc(F)cc2)cc1Cn1nnc2ccccc21` (centres undefined) the value was “inactive”; for `Cc1ccc(CC2CC(=O)N(c3ccc4c(c3)OCCO4)C2=O)cc1` (centres undefined), “inactive”; for `Cc1cc(C)cc(C(=O)N2CCN=C2SCc2ccc([N+](=O)[O-])cc2)c1`, “inactive”.

As for `CC(C)(C)c1ccc(C(=O)NCC(c2ccc(Cl)cc2)N2CCOCC2)cc1` (centres undefined), the Potency result was “inactive”. As to `COc1cc(OC)cc(C(=O)Nc2c(C(=O)Nc3ccc(F)cc3)oc3ccccc23)c1`, the Potency entry was “inactive”.

Consider `CC1CCN(CC(O)COc2ccc(C(=O)c3ccccc3)cc2)CC1` (centres undefined), for which the Potency entry was “inactive”. In the case of `CCc1cccc(NC(=O)c2cnc(N3CCOCC3)c3ccccc23)c1`, the Potency entry is “inactive”. For `COC(=O)c1ccccc1NC(=O)Cn1c(=O)n(-c2cccc(C(F)(F)F)c2)c(=O)c2c(C)c(C)sc21` the value was “inactive”. The value for `Cc1ccc(S(=O)(=O)c2cn(Cc3ccccc3)c3cc(N4CCCC4)c(F)cc3c2=O)c(C)c1` was “inactive”.

Turning to `COc1ccc(Cl)cc1NC(=O)CSc1nc(-c2cccs2)cc(C(F)(F)F)n1`, the Potency entry is “inactive”. The value for `CCNC(=S)N(CCc1c(C)[nH]c2ccc(C)cc12)Cc1ccco1` was 63.1 µM (active); that for `Cc1ccc(OCC(=O)Oc2ccccc2[N+](=O)[O-])cc1` was “inactive”; that for `Cc1cc(Nc2ccc(C(=O)N3CCCCC3)cc2)c2cccc(C)c2n1` was “inactive”.

In the case of `CCCCOc1ccc(NC(=O)c2cc3c(n(-c4ccc(Cl)cc4)c2=O)CCCC3=O)cc1`, the Potency entry is “inactive”. `CC(=O)Nc1ccc(NC(=O)C2CCCN(S(=O)(=O)c3ccc4c(c3)CCCC(=O)N4)C2)cc1` (centres undefined): the Potency entry was “inactive”. Consider `COc1ccc(CC(=O)Nc2ccc(-c3nc4ccccc4s3)c(C)c2)cc1`, for which the Potency result was “inactive”.

On to `Cc1cccc(NC(=O)N2CCC(CN3CCc4ccccc4C3)CC2)c1C`, for which the Potency result was “inactive”. For `O=C(Nn1cc(C(=O)N2CCN(c3ccccc3F)CC2)c2ccccc2c1=O)c1cnccn1` the value was 25.1 µM (active); for `COc1ccccc1CNC(=O)c1ccc(-n2c(C)cc3c2CCCC3)cc1`, “inactive”; for `O=C(CN1CCN(c2ccc(O)cc2)CC1)Nc1ccc(-c2ccccc2)cc1`, 50.1 µM (active). Consider `CC(CN1CCCCC1)OC(=O)c1ccccc1Cl` (centres undefined), for which the Potency entry is “inactive”. For `Cc1ccc(C)c(N2CCN(C(=O)Cc3c(C(=O)O)c(C)cn3C)CC2)c1`, the Potency entry is “inactive”. As to `COc1ccccc1N1CCN(Cc2ccc(OC)c3ccccc23)CC1`, the Potency is 3.16 µM (active). Turning to `COc1ccc(N=C2C=CC(=O)O2)cc1`, the Potency is 79.4 µM (active).

With `COc1ccccc1Nc1cc(C(=O)NCCCN(C)C2CCCCC2)c2ccccc2n1`, the Potency result was “inactive”. For `COc1ccc(OC)c(NC(=O)C2CCCN(S(=O)(=O)c3ccc4c(c3)CCCC(=O)N4)C2)c1` (centres undefined) the value was “inactive”.

Regarding `COc1ccc(S(=O)(=O)c2c(Nc3cccc(Cl)c3)sc(C(=O)c3ccccc3)c2N)cc1`, the Potency result was “inactive”. The value for `Cc1cc(=O)n(CC(=O)Nc2cccc([N+](=O)[O-])c2)c(-n2nc(C)cc2C)n1` was “inactive”; that for `O=C(CSc1nc2ccccc2nc1Cc1ccccc1)N1CCCCC1` was “inactive”. For `Cc1ccc(CCNC(=O)c2ccc3c(c2)N(Cc2cc(C)ccc2C)C(=O)c2ccccc2S3=O)cc1` (centres undefined) the value was “inactive”. For the compound `COc1cccc(CNCCSc2nnnn2C)c1OCc1ccccc1Cl`, the Potency result is “inactive”. For the compound `COc1ccc(CC(=O)NCCc2sc3nc(-c4ccc(OC)cc4)nn3c2C)cc1`, the Potency result is “inactive”.
